High-throughput results as filed in PubChem.
HT1080NT lethal = kills 2HG-producing HT-1080-NT fibrosarcoma cells; HT-1080-NT fibrosarcoma viability, CellTiter-Glo ATP luminescence, 48 h; Potency, µM (highest dose often 46.1 µM), actives largely listed as cytotoxic; actives 1.6% (n = 360,000); AID 686970;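 note: NT is the 2HG producing partner of a matched IDH1 knockdown line; nearly all actives have a fitted effect of over 55% in size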
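A 48-hour cytotoxicity screen used HT-1080-NT cells plated 2 hours before compound delivery. ATP-based CellTiter-Glo luminescence measured viability, normalized to DMSO and no-cell controls.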
IL1B secr inh = inflammasome signaling inhibition, IL-1 beta readout. actives 4.7% (n = 360,000). AID 743279. THP-1 LPS/ATP IL-1B secretion, AlphaLISA, 16 h; hits give low values. activity change, % at 57.5 µM; in the data active = activity change below about -50%; inconclusive = mostly about -30% to -49%
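Secreted IL-1B measured by AlphaLISA bead assay after 16 h compound exposure of THP-1 cells; compounds (final up to 57.5 uM) added 1 h before LPS (250 ng/mL) and ATP (1.25 mM) stimulation; lower signal means less secretion.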
TDP1 cell CPT = growth inhibition of DT40 Tdp1-/-;hTDP1 cells with camptothecin (screen for TDP1 inhibitors); chicken DT40 Tdp1-/-;hTDP1 cells + 20 nM CPT, ATP luminescence, 48 h; Potency, µM (top dose mostly 46.2 µM), actives largely listed as inhibitors; actives 12% (n = 420,000); note: nearly all actives have a fitted effect of over 55% in size
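Cell growth measured by CellTiter-Glo luminescence after a minimum 48 h, 37 C compound exposure with 20 nM CPT in Tdp1-knockout DT40 cells stably expressing hTDP1, seeded 400/well; qHTS titration format.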
DT40 TDP1 no CPT = qHTS for Inhibitors of human tyrosyl-DNA phosphodiesterase 1 (TDP1): qHTS in cells in absence of CPT; Potency, µM (series often up to 46.2 µM), usual class: inhibitors; actives 15% (n = 420,000); DT40 Tdp1-/- hTDP1 cells, no CPT, ATP luminescence, 48 h; note: nearly all actives have a fitted effect of over 55% in size
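DT40 Tdp1-/-;hTDP1 cells, no CPT (DMSO vehicle only), 400 cells/well; compounds pin-transferred; ≥48 hr, 37 °C; CellTiter-Glo 30 min RT dark, luminescence read.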
HT1080 IDH1KD tx = HT-1080 IDH1 knockdown cell toxicity (counter line); HT-1080 IDH1 knockdown viability, ATP luminescence, 48 h; Potency, µM (highest dose often 46.1 µM), actives largely listed as cytotoxic; actives 2% (n = 360,000); AID 686971
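In this qHTS, HT-1080 cells depleted of IDH1 are exposed for 48 h at 37 °C to compound titrations. Toxicity is scored from CellTiter-Glo luminescence, with DMSO as full viability and medium alone as none.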
A number is an active result; . = inactive; ? = inconclusive; / = not tested or not shown; ! = not confirmed by another sample; [ ] = another dose, or the depositor's remark. Sampled rows, rich in hits. Any-hit rate of the full collection: about 19%. Unless noted, calls come from the whole dose curve; as a rule, active = well fitted curve in the direction sought with a large enough effect; inconclusive = small, poorly fitted or top-dose-only effect, or another doubt; inactive = no such curve, though single readings can be large; an effect the other way counts as inactive or inconclusive.

SMILES	HT1080NT lethal	IL1B secr inh	TDP1 cell CPT	DT40 TDP1 no CPT	HT1080 IDH1KD tx
COc1ccc(NC(=O)N(Cc2cc3cc(OC)c(OC)cc3[nH]c2=O)CC2CCCO2)cc1 (centres undefined)	.	.	?	?	.
COCCNc1nc(NCCOc2ccccc2)c2sc(-c3ccccc3)cc2n1	14.6µM	-107.5	16.4µM	14.6µM	23.1µM
O=C(Nc1nc(-c2cccs2)cs1)c1ccc([N+](=O)[O-])o1	?	-90	?	21µM	?
Cc1cc(C)n(C(=O)c2ccc(Cn3nc(C)c(Br)c3C)o2)n1	.	.	.	.	.
N=c1ccn(Cc2cccc(Cl)c2)cc1	.	?	2.6µM	2.1µM	.
COc1cccc(-n2c(=O)[nH]cc(C(=O)Nc3ccc4c(c3)OCCO4)c2=O)c1	.	.	4.1µM	.	.
CN1C/C(=C/c2ccsc2)C(=O)/C(=C/c2ccsc2)C1	?	-94	10µM	13µM	?
O=C(c1ccc(S(=O)(=O)N2CCCC2)cc1)N1CCN(c2ccccc2)CC1	.	.	.	.	.
COCCNc1nc(NCCN2CCNC2=O)c2sc(-c3ccccc3)cc2n1	?	/	25.9µM	20.6µM	.
Cc1ccc(-c2nc3cccnc3s2)cc1NS(C)(=O)=O	.	.	?	20.6µM	.
COc1ccc(CCNc2nc(SCc3ccc(F)cc3)nc3ccccc23)cc1OC	/	/	7.3µM	7.3µM	/
NC(=O)COc1ccc(C(=O)/C=C2/C(=O)Nc3ccccc32)cc1	.	-100	7.3µM	2.9µM	?
COc1cc(F)ccc1-c1cc(C(=O)Nc2ccc(NC(C)=O)cc2)[nH]n1	.	.	.	?	.
Cc1cccc(CSc2nnc3[nH]c(=O)cc(-c4ccccc4)n23)c1	/	/	.	.	/
COc1ccc(CCNc2oc(/C=C/c3cc(OC)c(OC)c(OC)c3)nc2C#N)cc1OC	/	/	13µM	12µM	/
COC(CNC(=S)Nc1ccc([N+](=O)[O-])cc1)OC	.	.	.	.	.
O=C1c2ccccc2-c2onc3c(NCCO)cc(NC4CCCCC4)c1c23	/	/	18µM	?	/
COc1cc(-c2cc(NC=O)c3ncc(-c4cccc(C(F)(F)F)c4)n3c2)cc(OC)c1OC	.	.	8.2µM	10µM	.
Cc1c(NC(=S)Nc2cccc(Cl)c2)c(=O)n(-c2ccccc2)n1C	.	.	.	.	.
O=C(CN1C2=NCCCN2c2ccccc21)c1ccc(Cl)cc1Cl	.	.	21µM	15µM	.
CCCCNC(=O)c1cc(-c2ccccc2)sc1N	.	?	15µM	16µM	.
CC1CCc2c(sc(NC(=O)C3c4ccccc4Oc4ccccc43)c2C#N)C1 (centres undefined)	/	/	.	.	/
Nc1c(Cl)cc(-c2csc(NC(CO)c3nc4ccccc4n3CCOCCO)n2)cc1Cl (centres undefined)	.	?	?	?	.
COc1cccc(NC(=O)CN(C)C(=O)COc2ccccc2Cc2ccccc2)c1	.	.	?	29.1µM	.
CCCCC(=O)Nc1sc(C(=O)N(CC)CC)c(C)c1C(=O)OC	.	.	?	18µM	.
SMILES	HT1080NT lethal	IL1B secr inh	TDP1 cell CPT	DT40 TDP1 no CPT	HT1080 IDH1KD tx
Cc1ccc(NC(=O)CSc2ncccn2)cc1S(=O)(=O)N1CCCCC1	.	.	.	.	.
Cn1c(=O)[nH]c(=O)c2c1nc(N1CCCC1)n2CCCSc1nnnn1-c1ccccc1	.	.	21µM	16µM	.
COc1ccc(-c2coc3c(C(=O)NCC(C)C)cccc23)c(C)c1	?	.	?	?	?
CCOC(=O)C(C)NC(=O)c1cn(-c2ccc(OC)cc2)c(=O)c2ccccc12 (centres undefined)	.	.	.	.	.
C=CCOC(=O)C1=C(C)Nc2ncnn2C1c1cccs1 (centres undefined)	.	.	.	.	.
COc1ccc(NC(=O)CC2C(=O)N(c3ccc(C)cc3)C(=O)N2C2CCCCC2)cc1 (centres undefined)	/	/	.	.	/
COc1cc2c(cc1OC)C(c1ccc(Br)cc1)N(C(=O)c1ccccc1C(=O)O)CC2 (centres undefined)	.	.	.	.	.
Cc1ccc(C)c(S(=O)(=O)N2CCCC2CNC(=O)C(=O)NC2CCCCCC2)c1 (centres undefined)	.	.	?	23µM	.
O=C1CSC(=S)N1N=Cc1c(O)ccc2ccccc12	.	.	21µM	13µM	?
CC(C)CNC(=O)c1cccc2c(-c3cccc(C(N)=O)c3)coc12	.	.	23µM	?	.
OC(c1ccc(F)c(F)c1)c1nc(-c2cnc3ccccc3c2)cs1 (centres undefined)	?	.	?	20.6µM	.
COc1ccccc1Oc1nc2ccccn2c(=O)c1/C=C(\C#N)C(=O)Nc1c(C)n(C)n(-c2ccccc2)c1=O	.	/	.	.	.
COc1ccccc1NC(=O)C1CC(O)CN1C(=O)Oc1ccccc1 (centres undefined)	.	.	.	.	.
CN(CC(=O)Nc1cc(C(F)(F)F)ccc1-n1cncn1)Cc1ccccc1N1CCOCC1	.	?	?	?	.
CCC(=C(c1ccc(OC)cc1)c1ccc(OC)cc1)c1cn(CC(O)CN(CCO)CCO)c2ccccc12 (centres undefined)	?	?	?	21µM	.
O=C(Nc1ccnn1C1CCN(C(=O)Cc2ccccc2F)CC1)C1CC1	.	.	.	.	.
Cc1ccc(S(=O)(=O)N2CCOCC2)cc1C(=O)OCc1nnc(-c2ccccc2)o1	.	.	?	?	.
CCOC(=O)C1=C[C@@H](C(C)(C)C)N(S(=O)(=O)c2ccc(C)cc2)[C@H]1c1ccc(F)cc1	.	.	18.4µM	23.1µM	?
C(=Nc1cnc2ccccc2c1)c1cccnc1	/	/	.	.	/
CCCC(=O)C1=C(c2ccccc2)C(C#N)(C#N)C(C#N)=C1N	.	.	18µM	15µM	.
COC(=O)[C@@H]1C[C@H]2CC[C@H](O)C[C@H]2N1Cc1ccc(Cl)cc1	.	.	?	?	.
CN(Cc1cnccn1)Cc1nc(Cc2ccccc2Cl)no1	.	.	.	.	.
COc1ccc(CCNC(=O)c2cnc3sc(N4CCCC4)nn3c2=O)cc1OC	/	/	?	23.1µM	/
COC(c1ccccc1)c1nnc(CCC(=O)N(C)Cc2cccc(-n3cccn3)c2)o1 (centres undefined)	.	.	.	.	.
CCC(C)Sc1ccc(-c2nc3cc(C)ccn3c2NC2CCCCC2)cc1 (centres undefined)	20.6µM	-65.7!	23.1µM	14.6µM	?
Cn1c(NCc2ccccc2F)nc2cc(-c3ccsc3)sc2c1=O	?	.	?	23.1µM	.
O=C(NCCc1ccccn1)C1CC12CCN(C(=O)c1c(F)cccc1Cl)CC2 (centres undefined)	/	/	.[9.04 µM]	.	/
O=C(NCCN1CCOCC1)c1ccc(NC(=O)C2COc3ccccc3O2)cc1 (centres undefined)	.	.	.	.	.
